In one test the target is RABGEF1. The test is described as follows: pooled miR-30 sensor sort-seq; sequence = guide strand. Conditions: shRNA.
TTTCTTTTCTTCAAACTTGGAG had a sensor-assay potency score (higher = more potent) of -0.131.

Sequence TTCTTCAATGCTTAGATCCCTT showed a sensor-assay potency score (higher = more potent) of -0.412.

Sequence TTGGCTTCATTCATGATCCTTT displayed a sensor-assay potency score (higher = more potent) of 0.202.

Regarding TTATACATTTGCTTGACGCCTA, the sensor-assay potency score (higher = more potent) is 0.54.

The sequence TTATCTTCTCGACTCTTTCTGG displayed a sensor-assay potency score (higher = more potent) of -0.279.

Sequence TTTCAGAGTCAATAGCTGCTAA registered a sensor-assay potency score (higher = more potent) of -0.257.

Sequence TTTCTTGCACAGGAGATCCGAT returned a sensor-assay potency score (higher = more potent) of -0.404.

The next test has as its target RAD18. The description is as above. Conditions: shRNA.
The sequence TTTTCTAGCCTGATCCACCAGA displayed a sensor-assay potency score (higher = more potent) of -0.673.

In turn, TAGAATTTAGCATCTTTCCTTG displayed a sensor-assay potency score (higher = more potent) of -0.0135.

TTTATCAACAACTCTGATGTAG gave a sensor-assay potency score (higher = more potent) of 1.04.

For the sequence TTTTCTTTTATCAACAACTCTG, the sensor-assay potency score (higher = more potent) amounted to 0.0462.

Regarding TTTGTGAACAGAACTTCTGAGG, the sensor-assay potency score (higher = more potent) is -0.395.

TATAAATAGAAAATCTATCTGT: the sensor-assay potency score (higher = more potent) came to 0.122.

The sequence TTCTGTGTCTTGAAGATCGTTT gave a sensor-assay potency score (higher = more potent) of 0.506.

As to TTTCATTGAGTTTACTAGCTTC, the sensor-assay potency score (higher = more potent) was 0.211.

In the case of TTTCCTTCTTCTCTTCGCGTGA, the sensor-assay potency score (higher = more potent) was -0.0825.

Take TTTTGTGAACAGAACTTCTGAG: the sensor-assay potency score (higher = more potent) came to 0.451.

On to TACTTTGACAGCAAGATTCTTT, for which the sensor-assay potency score (higher = more potent) came to 0.474.

Another test addresses RAD54L. The test is described as above. As to conditions: shRNA.
Sequence TTGCACTCTGGACTCTGGCGTA yielded a sensor-assay potency score (higher = more potent) of -0.761.

TTCTTAATGGACATCGTGCCAT: the sensor-assay potency score (higher = more potent) is -0.43.

Take TCTTGTATAACTCAGTCTGAAG: the sensor-assay potency score (higher = more potent) is -1.48.

TTACAAAGCTTCTTTAGCGAGG displayed a sensor-assay potency score (higher = more potent) of -0.517.

Turning to TTGATTGGTTAGCTGACTCAAA, the sensor-assay potency score (higher = more potent) was -0.506.

As to TTCTTTTGACCATCTCGCCAGA, the sensor-assay potency score (higher = more potent) was -0.96.

On to TAGATATAGCAAGTCTTCTTTT, for which the sensor-assay potency score (higher = more potent) was -1.02.

In turn, TTGACCATCTCGCCAGACCCGG showed a sensor-assay potency score (higher = more potent) of -1.03.

Regarding TTAACAAAATGTACCAAGCTGA, the sensor-assay potency score (higher = more potent) is -0.415.

TTGTCTCAGAAACCTCTTGTAT showed a sensor-assay potency score (higher = more potent) of -1.26.

TTCTTGATGATTTTCTCCCAGA gave a sensor-assay potency score (higher = more potent) of -0.985.

Turning to TTCATGCTGACTGCTGTCCAGA, the sensor-assay potency score (higher = more potent) is -1.19.

A further test deals with RAD9A. Described as above. As to conditions: shRNA.
Regarding TCACATCTAAGACACTGCCTGG, the sensor-assay potency score (higher = more potent) was -0.534.

Consider TGAATCAATAGCAGCGTCCAGT, for which the sensor-assay potency score (higher = more potent) is -0.732.

As to TTTTTCCACCGTCTTCTCCAGC, the sensor-assay potency score (higher = more potent) was -1.2.

TTTACAGTGACAGCCAGCTGGG had a sensor-assay potency score (higher = more potent) of -1.03.

In turn, TACAGTGACAGCCAGCTGGGGC had a sensor-assay potency score (higher = more potent) of -0.774.

In turn, TGTGCTGTGAGCCTGGAGCTGA gave a sensor-assay potency score (higher = more potent) of -0.559.

On to TTCCTTAGGAAGGTGAGCCTGA, for which the sensor-assay potency score (higher = more potent) stood at 0.111.

On to TTCATCAGGATCTTACAGCGCA, for which the sensor-assay potency score (higher = more potent) is 0.0418.

The sequence TCAAGTTTGCTGACTCTGCAAA had a sensor-assay potency score (higher = more potent) of -0.678.

TTAATGAATCAATAGCAGCGTC gave a sensor-assay potency score (higher = more potent) of -0.585.

Values taken from the OligoGym collection.
Further: reference of the scale not given here.
